In PubChem BioAssay:
Several values for one entry are separate records, joined by “and”; a condition that tells them apart may be missing. Equal values may be shown once. Activity calls are given as the source filed them.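 The calls were made as follows, unless noted: active = thallium flux through the channel raised or lowered by more than 3 SD from vehicle-only wells, actives on both sides; inactive = the rest.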

Experiments:
[1] = system: Hepatitis C virus NS3 helicase; experiment: blockers of NS3h binding to DNA – biochemical, fluorescence polarization, NIH Clinical Collection, primary screen (AID 743270; call rule not given here); details: NS3 helicase binding to Cy5-dT15 DNA, stronger effect = higher value, concentration not given here
[2] = molecular target: Single-stranded DNA-binding protein (Escherichia coli (strain K12)) (UniProt P0AGE0); experiment: SSB-ssDNA binding inhibitors – biochemical, fluorescence polarization, NIH Clinical Collection, counter-screen for HCV NS3 helicase inhibitor project (AID 743271; in the data active = inhibition above about 28%); details: E. coli SSB-DNA binding, stronger effect = higher value, concentration not given here
[3] = compounds distorting NS3 helicase fluorescence signal – biochemical, NIH Clinical Collection, artefact control for HCV NS3 helicase inhibitor project (AID 743272; call rule not given here;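 also: HCV NS3 helicase with a Cy5 labelled single stranded DNA probe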); details: fluorescence interference counterscreen, HCV NS3 helicase assay; stronger effect = lower value
[4] = Wnt pathway potentiators raising nuclear beta-catenin – imaging, WNT3A-conditioned medium, mouse C2C12, NPC library, primary screen (AID 1117326; in the data active = nuclear beta-catenin stimulation mostly above about 4.2%, no sharp cut-off; inactive = mostly below about 10%); details: stronger effect = higher value
[5] = stimulators of insulin release from INS-1E, primary screen, cell-based, 5 mM glucose, NPC library (AID 1117329;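 active = compound raises insulin release from rat beta cells at 5 mM glucose, no numeric limit stated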); details: rat INS-1E insulin secretion, at 10 µM, stronger effect = higher value
[6] = growth inhibition of GSK3B-pretreated HCT116 cells – cell-based, CellTiter-Glo, 0.2 to 20 µM (AID 1117336;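 active = compounds lowering colon cancer cell viability after pretreatment blocking the GSK3B kinase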); details: HCT116 viability after GSK3B inhibitor, at 20 µM, stronger effect = higher value
[7] = inhibition of endothelial tube formation, primary screen, imaging, VEGF stimulated, CD31 staining, tube area, NPC library (AID 1117340;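 active = compound that reduces growth-factor-driven endothelial tube area in a mixed cell culture, no cutoff stated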); details: VEGF-stimulated ADSC/ECFC co-culture, at 10 µM, stronger effect = higher value
[8] = GLP1 release stimulators, primary, NCI-H716, NPC library (AID 1117341;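 active = compound raises GLP1 secretion from the human gut endocrine cells, with no numeric limit stated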); details: NCI-H716 cells, at 10 µM, stronger effect = higher value
[9] = HCT116 colon cancer cell growth inhibition, primary screen, CellTiter-Glo luminescence, NPC library (AID 1117342;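 active = compounds that lower survival of HCT116 colon cancer cells in the luminescence readout, no numeric limit stated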); details: at 20 µM (top of the series)
[10] = reduced SW480 viability measured with CellTiter-Glo, NPC library, primary (AID 1117343;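 active = compounds that lower viability of the colon cancer cells in the luminescence readout, with no numeric limit stated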); details: CellTiter-Glo luminescence; at 20 µM (top of the series)
[11] = NPC library primary testing for decreased DLD-1 cell viability via CellTiter-Glo (AID 1117346;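 active = compounds that lower survival of DLD-1 colon cancer cells in the luminescence readout, no cutoff given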); details: DLD-1 viability, CellTiter-Glo luminescence; at 20 µM (top of the series)
[12] = molecular target: 6-phosphogluconate dehydrogenase, decarboxylating (Homo sapiens) (UniProt P52209); experiment: inhibition of human phosphogluconate dehydrogenase – biochemical, recombinant enzyme, NADPH absorbance, primary screen (AID 1159550;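 active = at least 20% inhibition of 6-phosphogluconate dehydrogenase activity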); details: recombinant 6PGD, NADPH absorbance 341 nm; at 10 µM; stronger effect = higher value
[13] = viability loss with induced miR-34 in A549 – imaging, A549 dox-inducible miR-34, nuclei and caspase counts, primary screen (AID 1347080;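 active = compounds whose cell count with miR-34 switched on is under 0.7 times the count with it off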); details: A549 miR-34 inducible, Hoechst nuclei count, 48 h
[14] = MELAS cybrid and Rieske KO viability enhancers – cell-based, MELAS cybrids, Rieske KO mouse fibroblasts, CellTiter-Glo, primary screen (AID 1508586;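 active = mean z-score across replicates of 1.96 or higher in either the MELAS or the Rieske mutant cell line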;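 also: z relative to plate mean and SD of compound and empty wells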); details: low glucose
[15] = molecular target: NAD(+) hydrolase SARM1 (Homo sapiens) (UniProt Q6SZW1); experiment: blocking NAD cleavage by SARM1 SAM-TIR – cell lysate, NAD-Glo luminescence (AID 1508614;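 active = compound whose remaining NAD level is above about 45 nM, limit read from the data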;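 also: higher remaining NAD means stronger inhibition of SARM1 NADase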); details: SAM-TIR HEK293T lysate NADase, at 1 µM, stronger effect = higher value
[16] = molecular target: Mitogen-activated protein kinase 7 (Homo sapiens) (UniProt Q13164); experiment: Gal4-ERK5 driven luciferase induction – cell-based, HTS, primary screen (AID 1508626;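 active = luciferase signal above three times the same-plate solvent-only control wells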;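 also: luciferase driven by Gal4-ERK5 fusion binding five Gal4 sites before minimal TATA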); details: HeLa Gal4-ERK5 transactivation, 18 h, at 5 µM, stronger effect = higher value
F380Y = experiment: BK channel mutant inhibitors and activators – cell-based, U2OS BacMam, thallium flux, beta subunits, selectivity assay, profiling panel (AID 1259406); details: U2OS BacMam BK variants, at 30 µM;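 also: initial slope of Thallos dye fluorescence rise after thallium is added; log ratio against the mean of 0.3% DMSO vehicle wells on the same plate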
F380Y/beta2Delta = experiment: as above; details: U2OS BacMam BK variants, at 30 µM
[17] = molecular target: Calcium-activated potassium channel subunit alpha-1 (Homo sapiens) + Leucine-rich repeat-containing protein 26 (Homo sapiens) (UniProt Q12791+Q2I0M4); experiment: as above; details: U2OS BacMam BK variants, F380Y/Slo1WT/gamma1, at 30 µM
[18] = EMT-state selective cytotoxicity in co-culture – imaging, PC-3E GFP, TEM4-18 mCherry, primary screen (AID 1345086;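 active = compounds killing one labelled cell type while sparing the other, by normalised counts and ratio limits, not self-fluorescent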;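 as to all read-outs here: cells exposed to compound for 72 h before imaging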;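 as to red/green cell ratio (normalised): normalised mesenchymal count divided by normalised epithelial count so high means epithelial killing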); details: PC-3E GFP / TEM4-18 mCherry co-culture, imaging cell counts, at 1 µM; for red/green cell ratio (normalised): actives lie on both sides, counts scaled to control wells, 1 = unselective
[19] = stronger effect = lower value, cell number ratio, induced over uninduced
[20] = measured here: relative caspase fold change +Dox/-Dox
[21] = measured here: total cells with miR-34 induction, stronger effect = lower value
[22] = measured here: total cells without miR-34 induction
[23] = MELAS cybrid survival, CellTiter-Glo 48 h, stronger effect = higher value
[24] = Rieske KO mouse fibroblast survival, CellTiter-Glo 72 h
[25] = measured here: epithelial PC-3E GFP cell survival
[26] = measured here: mesenchymal TEM4-18 mCherry cell survival

Chain of Calcium-activated potassium channel subunit alpha-1 (Homo sapiens) + Leucine-rich repeat-containing protein 26 (Homo sapiens) (Q2I0M4 whole entry, looked up, one chain of several): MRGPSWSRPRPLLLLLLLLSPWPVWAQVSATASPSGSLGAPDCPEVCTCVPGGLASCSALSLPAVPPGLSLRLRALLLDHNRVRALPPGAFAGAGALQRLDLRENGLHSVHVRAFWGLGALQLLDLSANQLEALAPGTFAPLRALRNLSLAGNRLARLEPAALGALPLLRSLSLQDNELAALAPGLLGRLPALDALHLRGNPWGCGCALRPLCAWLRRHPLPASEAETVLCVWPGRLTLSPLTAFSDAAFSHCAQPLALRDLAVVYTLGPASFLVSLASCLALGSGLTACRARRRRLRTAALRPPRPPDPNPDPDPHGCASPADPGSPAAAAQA
Chain of 6-phosphogluconate dehydrogenase, decarboxylating (Homo sapiens) (P52209 whole entry, looked up): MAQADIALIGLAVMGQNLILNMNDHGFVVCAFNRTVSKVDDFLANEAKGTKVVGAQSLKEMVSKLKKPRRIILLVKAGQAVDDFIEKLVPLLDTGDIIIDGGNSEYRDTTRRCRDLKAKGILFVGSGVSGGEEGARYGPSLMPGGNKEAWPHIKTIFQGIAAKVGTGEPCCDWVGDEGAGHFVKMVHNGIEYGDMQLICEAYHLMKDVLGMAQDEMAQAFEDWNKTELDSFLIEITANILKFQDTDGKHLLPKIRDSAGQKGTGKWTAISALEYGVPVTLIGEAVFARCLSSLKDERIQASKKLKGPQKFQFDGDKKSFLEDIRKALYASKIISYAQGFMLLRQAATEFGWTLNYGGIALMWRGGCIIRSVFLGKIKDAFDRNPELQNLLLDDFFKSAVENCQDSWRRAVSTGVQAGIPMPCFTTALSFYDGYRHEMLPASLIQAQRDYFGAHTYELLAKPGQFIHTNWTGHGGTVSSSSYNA
Chain of Mitogen-activated protein kinase 7 (Homo sapiens) (Q13164 whole entry, looked up, the tested form may be a part): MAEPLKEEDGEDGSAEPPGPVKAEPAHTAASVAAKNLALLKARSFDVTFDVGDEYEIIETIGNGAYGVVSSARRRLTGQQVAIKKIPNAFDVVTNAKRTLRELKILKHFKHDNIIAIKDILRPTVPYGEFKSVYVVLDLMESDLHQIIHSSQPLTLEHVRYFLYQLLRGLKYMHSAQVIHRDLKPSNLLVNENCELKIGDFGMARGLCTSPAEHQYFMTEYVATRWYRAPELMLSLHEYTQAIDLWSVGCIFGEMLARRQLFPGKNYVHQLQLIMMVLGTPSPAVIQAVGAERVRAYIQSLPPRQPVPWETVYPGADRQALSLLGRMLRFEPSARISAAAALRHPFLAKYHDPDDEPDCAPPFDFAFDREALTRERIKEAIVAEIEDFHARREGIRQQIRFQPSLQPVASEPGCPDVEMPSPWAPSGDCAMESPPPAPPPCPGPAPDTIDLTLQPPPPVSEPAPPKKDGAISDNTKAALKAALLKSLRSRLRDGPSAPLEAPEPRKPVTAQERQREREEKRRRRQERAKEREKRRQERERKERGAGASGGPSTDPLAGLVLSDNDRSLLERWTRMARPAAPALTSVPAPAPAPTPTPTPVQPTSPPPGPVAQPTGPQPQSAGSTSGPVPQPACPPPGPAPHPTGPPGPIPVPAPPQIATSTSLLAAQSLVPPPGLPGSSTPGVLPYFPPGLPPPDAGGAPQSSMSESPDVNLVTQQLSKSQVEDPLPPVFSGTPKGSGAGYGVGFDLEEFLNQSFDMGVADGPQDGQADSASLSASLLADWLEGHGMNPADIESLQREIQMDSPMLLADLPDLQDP
Chain of NAD(+) hydrolase SARM1 (Homo sapiens) (Q6SZW1 whole entry, looked up, the tested form may be a part): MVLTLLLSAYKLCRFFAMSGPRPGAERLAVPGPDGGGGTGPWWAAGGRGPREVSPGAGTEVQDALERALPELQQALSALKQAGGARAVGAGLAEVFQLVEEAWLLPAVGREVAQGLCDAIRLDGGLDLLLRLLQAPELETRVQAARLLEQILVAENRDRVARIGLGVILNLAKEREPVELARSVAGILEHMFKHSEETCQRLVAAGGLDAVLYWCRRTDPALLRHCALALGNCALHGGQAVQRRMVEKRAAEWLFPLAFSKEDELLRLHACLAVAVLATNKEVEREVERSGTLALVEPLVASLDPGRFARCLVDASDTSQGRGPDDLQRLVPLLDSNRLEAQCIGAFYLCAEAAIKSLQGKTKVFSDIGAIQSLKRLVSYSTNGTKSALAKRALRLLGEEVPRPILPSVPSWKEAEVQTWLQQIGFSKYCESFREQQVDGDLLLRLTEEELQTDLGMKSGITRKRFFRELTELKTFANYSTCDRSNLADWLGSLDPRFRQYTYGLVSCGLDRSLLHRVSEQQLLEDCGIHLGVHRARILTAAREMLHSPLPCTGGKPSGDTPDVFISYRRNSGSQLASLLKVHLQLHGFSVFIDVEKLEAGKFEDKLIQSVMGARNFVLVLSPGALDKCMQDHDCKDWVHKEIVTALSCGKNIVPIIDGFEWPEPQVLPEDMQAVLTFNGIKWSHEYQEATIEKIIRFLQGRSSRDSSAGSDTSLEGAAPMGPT

CC(=O)[C@H]1CC[C@H]2[C@@H]3C[C@H](C)C4=CC(=O)CC[C@]4(C)[C@H]3[C@@H](O)C[C@]12C
inhibition [1]: -0.45% (inactive) | inhibition [2]: 0.29% (inactive) | fluorescence ratio [3]: 0.99 (inactive) | nuclear beta-catenin stimulation ([4]; at 10 µM): 0.3% (inactive) | nuclear beta-catenin stimulation ([4]; stimulation, at 2 µM): -0.3% | insulin secretion stimulation [5]: 0% (inactive) | viability decrease [6]: -48.8% (inactive) | tube area decrease [7]: 13.8% (inactive) | GLP1 secretion stimulation [8]: 0.4% (inactive) | inhibition of viability [9]: 14.4% (inactive) | viability decrease (inhibition) [10]: 11.1% (inactive) | viability decrease (inhibition) [11]: -5.4% (inactive) | inhibition [12]: -11.2% (inactive) | fold change [13, 19]: 0.951 (inactive) and 0.798 (inactive) | fold change [13, 20]: 1.06 and 1.54 | cell count [13, 21]: 6580 and 6920 | cell count [13, 22]: 6920 and 8680 | z-score [14, 23]: 0.756 (inactive) | z-score [14, 24]: 1.33 | remaining NAD [15]: 10 nM (inactive) | luciferase signal [16]: 84 AU (inactive) | log fold change Tl+ flux (F380Y): -0.0207 (inactive) | log fold change Tl+ flux (F380Y/beta2Delta): -0.0669 (inactive) | log fold change Tl+ flux [17]: -0.019 (inactive)

c1ccc(-c2ccc(C(c3ccccc3)n3ccnc3)cc2)cc1 (stereo not given)
inhibition [1]: 12.3% (inactive) | inhibition [2]: 8.37% (inactive) | fluorescence ratio [3]: 1.04 (inactive) | nuclear beta-catenin stimulation ([4]; at 10 µM): -0.1% (inactive) | nuclear beta-catenin stimulation ([4]; stimulation, at 2 µM): 0.5% | insulin secretion stimulation [5]: 0.3% (inactive) | viability decrease [6]: 99.7% (active) | tube area decrease [7]: 23.9% (inactive) | GLP1 secretion stimulation [8]: 8.2% (inactive) | inhibition of viability [9]: 101% (active) | viability decrease (inhibition) [10]: 141% (active) | viability decrease (inhibition) [11]: 104% (active) | inhibition [12]: 12.4% (inactive) | red/green cell ratio (normalised) [18]: 1.06 (inactive) | normalised cell number [18, 25]: 0.98 | normalised cell number [18, 26]: 1.04 | z-score [14, 23]: -0.456 (inactive) and -0.0732 (inactive) and 0.0643 (inactive) | z-score [14, 24]: -0.196 and 0.568 and 0.472 | remaining NAD [15]: 10 nM (inactive) | luciferase signal [16]: 56 AU (inactive) | log fold change Tl+ flux (F380Y): -0.00418 (inactive) | log fold change Tl+ flux (F380Y/beta2Delta): 0.0145 (inactive) | log fold change Tl+ flux [17]: 0.0139 (inactive)

Cc1cccc(Nc2ccncc2S(=O)(=O)NC(=O)NC(C)C)c1
inhibition [1]: -1.19% (inactive) | inhibition [2]: -0.1% (inactive) | fluorescence ratio [3]: 1.02 (inactive) | nuclear beta-catenin stimulation ([4]; at 10 µM): -1.1% (inactive) | nuclear beta-catenin stimulation ([4]; stimulation, at 2 µM): -0.1% | insulin secretion stimulation [5]: 5% (inactive) | viability decrease [6]: -8.2% (inactive) | tube area decrease [7]: -9.9% (inactive) | GLP1 secretion stimulation [8]: -2% (inactive) | inhibition of viability [9]: -1.7% (inactive) | viability decrease (inhibition) [10]: -0.7% (inactive) | viability decrease (inhibition) [11]: -9.6% (inactive) | inhibition [12]: -8.28% (inactive) | fold change [13, 19]: 0.955 (inactive) and 0.95 (inactive) | fold change [13, 20]: 0.599 and 1.15 | cell count [13, 21]: 8770 and 10100 | cell count [13, 22]: 9180 and 10600 | z-score [14, 23]: -0.921 (inactive) | z-score [14, 24]: -0.333 | remaining NAD [15]: 10 nM (inactive) | log fold change Tl+ flux (F380Y): 0.0355 (inactive) | log fold change Tl+ flux (F380Y/beta2Delta): -0.0041 (inactive) | log fold change Tl+ flux [17]: -0.0447 (inactive)

Nc1nc2ncc(CNc3ccc(C(=O)N[C@@H](CCC(=O)O)C(=O)O)cc3)nc2c(=O)[nH]1
inhibition [1]: -2.27% (inactive) | inhibition [2]: 11% (inactive) | fluorescence ratio [3]: 0.92 (inactive) | nuclear beta-catenin stimulation ([4]; at 10 µM): 0.8% (inactive) | nuclear beta-catenin stimulation ([4]; stimulation, at 2 µM): 0.5% | insulin secretion stimulation [5]: 2.4% (inactive) | viability decrease [6]: -64.4% (inactive) | tube area decrease [7]: 16.7% (inactive) | GLP1 secretion stimulation [8]: -1.5% (inactive) | inhibition of viability [9]: -2.33% (inactive) | viability decrease (inhibition) [10]: 6.4% (inactive) | viability decrease (inhibition) [11]: -8.5% (inactive) | inhibition [12]: -0.853% (inactive) | fold change [13, 19]: 0.937 (inactive) and 0.906 (inactive) and 0.91 (inactive) | fold change [13, 20]: 1.68 and 0.997 and 3.41 | cell count [13, 21]: 10800 and 8990 and 11200 | cell count [13, 22]: 11600 and 9920 and 12300 | z-score [14, 23]: 0.332 (inactive) | z-score [14, 24]: -0.293 | remaining NAD [15]: 10 nM (inactive) | luciferase signal [16]: 188 AU (inactive) | log fold change Tl+ flux (F380Y): -0.0861 (inactive) | log fold change Tl+ flux (F380Y/beta2Delta): -0.000783 (inactive) | log fold change Tl+ flux [17]: -0.00611 (inactive)

COc1ccccc1N1CCN(CCCNc2cc(=O)n(C)c(=O)n2C)CC1
inhibition [1]: -2.77% (inactive) | inhibition [2]: -1.64% (inactive) | fluorescence ratio [3]: 0.96 (inactive) | nuclear beta-catenin stimulation ([4]; at 10 µM): 4.3% (inactive) | nuclear beta-catenin stimulation ([4]; stimulation, at 2 µM): 0.2% | insulin secretion stimulation [5]: 1.1% (inactive) | viability decrease [6]: 1.1% (inactive) | tube area decrease [7]: 1% (inactive) | GLP1 secretion stimulation [8]: -0.1% (inactive) | inhibition of viability [9]: 10.8% (inactive) | viability decrease (inhibition) [10]: -11.2% (inactive) | viability decrease (inhibition) [11]: -9.9% (inactive) | inhibition [12]: -3.41% (inactive) | red/green cell ratio (normalised) [18]: 1.12 (inactive) | normalised cell number [18, 25]: 0.91 | normalised cell number [18, 26]: 1.01 | z-score [14, 23]: -0.289 (inactive) and 0.285 (inactive) | z-score [14, 24]: 0.041 and 0.0737 | remaining NAD [15]: 10 nM (inactive) | luciferase signal [16]: 40 AU (inactive) | log fold change Tl+ flux (F380Y): -0.0416 (inactive) | log fold change Tl+ flux (F380Y/beta2Delta): -0.00368 (inactive) | log fold change Tl+ flux [17]: -0.00786 (inactive)

CN(C)CCOC(c1ccccc1)c1ccccc1
inhibition [1]: -1.19% (inactive) | inhibition [2]: 5.29% (inactive) | fluorescence ratio [3]: 0.99 (inactive) | nuclear beta-catenin stimulation ([4]; at 10 µM): 0.5% (inactive) | nuclear beta-catenin stimulation ([4]; stimulation, at 2 µM): -1% | insulin secretion stimulation [5]: 14.4% (inactive) | viability decrease [6]: -17.4% (inactive) | tube area decrease [7]: 1% (inactive) | GLP1 secretion stimulation [8]: 4.4% (inactive) | inhibition of viability [9]: 36.7% (inactive) | viability decrease (inhibition) [10]: 57.8% (active) | viability decrease (inhibition) [11]: 1% (inactive) | inhibition [12]: 11.2% (inactive) | red/green cell ratio (normalised) [18]: 1.07 (inactive) | normalised cell number [18, 25]: 1.28 | normalised cell number [18, 26]: 1.37 | z-score [14, 23]: -0.301 (inactive) and 0.806 (inactive) and -0.802 (inactive) | z-score [14, 24]: 0.641 and 0.428 and 1.04 | remaining NAD [15]: 10 nM (inactive) | luciferase signal [16]: 36 AU (inactive) | log fold change Tl+ flux (F380Y): 0.0428 (inactive) | log fold change Tl+ flux (F380Y/beta2Delta): 0.0216 (inactive) | log fold change Tl+ flux [17]: -0.0145 (inactive)
